Measured values published in PubChem BioAssay.
Records with an inconclusive call do not appear. Activity calls are given as the source filed them.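 Rule for the calls, unless noted: active = inhibition above 54%, about 3 SD of non-fluorescent compounds; inactive = the rest.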

How the values were obtained:
[1] = rapamycin-like changes in RPL19A-GFP expression – cell-based, S. cerevisiae, multiplex flow cytometry, primary screen (AID 1862; in the data active = percent of DMSO control GFP below about 86%;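 note: lower values mimic rapamycin by blocking the RPL19A rise seen in DMSO cells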); conditions: S. cerevisiae RPL19A-GFP strain, flow cytometry fluorescence, 3 h; at 10 µM; stronger effect = lower value
[2] = TOR pathway GLN3 branch reporter MEP2-GFP changes – S. cerevisiae, multiplex flow cytometry, primary screen (AID 1867;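 active = GFP response, as percent of the DMSO control, above the screen-wide mean plus 3 SD, about 139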;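 note: median GFP channel fluorescence of barcode-gated MEP2-GFP cells measured by flow cytometry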); conditions: S. cerevisiae MEP2-GFP strain, 3 h, at 10 µM, stronger effect = higher value, 100% means same as DMSO wells
[3] = TOR pathway RTG branch CIT2 reporter changes – S. cerevisiae, GFP fusion, multiplex flow cytometry, primary screen (AID 1870;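 active = percent response above a set limit, the screen-wide mean plus 3 SD, cut at about 130% in these data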;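 note: barcoded CIT2-GFP strain pooled with four other GFP strains with rapamycin as positive control; median GFP fluorescence per well over plate mean of DMSO wells so 100% = DMSO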); conditions: S. cerevisiae CIT2-GFP expression, 3 h, at 10 µM, stronger effect = higher value
[4] = TOR pathway LAP4-GFP level changes – S. cerevisiae, multiplex flow cytometry, primary screen (AID 1873;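 active = GFP signal, as percent of the solvent control, above the screen mean plus 3 SD, about 149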); conditions: S. cerevisiae LAP4-GFP expression, 3 h, at 10 µM, stronger effect = higher value
[5] = yeast AGP1-GFP level changes, GLN3 branch – cell-based, multiplex flow cytometry, S. cerevisiae, primary screen (AID 1887;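 active = GFP signal above the screen-wide mean plus 3 SD, that is over about 124.5% of the solvent control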;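 note: AGP1-GFP fusion strain of S. cerevisiae within a five-strain barcoded multiplex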); conditions: 3 h, at 10 µM, stronger effect = higher value
[6] = reduced mouse 2C T cell binding to pMHC/ICAM-1 vesicles – MLPCN validation set, flow cytometry, LFA-1/ICAM-1 modulator project, pilot screen (AID 2523;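 active = response below a set limit, under 55% cells CD8-positive and vesicle-bound, and CD8 cells' 90th-percentile brightness under 279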;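 for vesicle binding response: mean PE anti-B7-1 fluorescence of CD8+ cells relative to row control; 100% = QL9-loaded vesicles with DMSO vehicle in the same plate row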); conditions: 2C mouse CD8+ T cells, at 7 µM, stronger effect = lower value; double positive events: measured here: CD8+/vesicle+ event percentage
[7] = biological target: Integrin beta-1 (Homo sapiens) + Integrin alpha-4 (Homo sapiens) (UniProt P13612+P05556); assay: alpha4beta1 integrin LIBS antibody binding reduction – U937 cells, HUTS-21 mAb, flow cytometry, validation set, VLA-4 allosteric modulator project, pilot screen (AID 2674;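 active = inhibition above 50%, about 3 SD of the validation set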;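 note: antibody binding induced by the VLA-4 ligand LDV present at three times its Kd; 0% = LDV ligand with antibody and no compound and 100% = antibody without LDV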); conditions: HUTS-21 LIBS mAb binding, at 6.7 µM, stronger effect = higher value, binding induced by LDV ligand
Integrin beta-1 (Homo sapiens) + Integrin alpha-4 (Homo sapiens), sequence (P05556 whole entry, looked up): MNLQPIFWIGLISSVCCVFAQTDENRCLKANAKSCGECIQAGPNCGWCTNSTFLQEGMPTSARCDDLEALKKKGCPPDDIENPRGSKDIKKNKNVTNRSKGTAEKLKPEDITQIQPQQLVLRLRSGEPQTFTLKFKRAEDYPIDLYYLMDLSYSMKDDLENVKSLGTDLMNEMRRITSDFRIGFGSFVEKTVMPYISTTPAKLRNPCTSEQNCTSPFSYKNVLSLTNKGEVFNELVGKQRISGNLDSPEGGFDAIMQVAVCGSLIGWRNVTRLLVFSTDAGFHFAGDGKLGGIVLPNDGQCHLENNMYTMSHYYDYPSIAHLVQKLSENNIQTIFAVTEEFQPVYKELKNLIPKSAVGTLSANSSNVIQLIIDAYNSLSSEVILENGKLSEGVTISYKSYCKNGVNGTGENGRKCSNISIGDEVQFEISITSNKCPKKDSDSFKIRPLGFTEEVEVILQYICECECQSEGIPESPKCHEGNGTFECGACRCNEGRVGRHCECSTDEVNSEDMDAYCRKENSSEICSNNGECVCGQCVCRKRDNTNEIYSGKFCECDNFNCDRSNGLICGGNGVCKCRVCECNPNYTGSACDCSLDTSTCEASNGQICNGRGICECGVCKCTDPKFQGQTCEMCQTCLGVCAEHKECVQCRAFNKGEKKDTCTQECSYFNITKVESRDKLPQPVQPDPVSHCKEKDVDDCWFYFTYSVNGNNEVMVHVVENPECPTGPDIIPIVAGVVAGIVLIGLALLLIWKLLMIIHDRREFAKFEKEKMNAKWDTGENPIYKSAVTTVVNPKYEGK
Integrin beta-1 (Homo sapiens) + Integrin alpha-4 (Homo sapiens), sequence (P13612 whole entry, looked up): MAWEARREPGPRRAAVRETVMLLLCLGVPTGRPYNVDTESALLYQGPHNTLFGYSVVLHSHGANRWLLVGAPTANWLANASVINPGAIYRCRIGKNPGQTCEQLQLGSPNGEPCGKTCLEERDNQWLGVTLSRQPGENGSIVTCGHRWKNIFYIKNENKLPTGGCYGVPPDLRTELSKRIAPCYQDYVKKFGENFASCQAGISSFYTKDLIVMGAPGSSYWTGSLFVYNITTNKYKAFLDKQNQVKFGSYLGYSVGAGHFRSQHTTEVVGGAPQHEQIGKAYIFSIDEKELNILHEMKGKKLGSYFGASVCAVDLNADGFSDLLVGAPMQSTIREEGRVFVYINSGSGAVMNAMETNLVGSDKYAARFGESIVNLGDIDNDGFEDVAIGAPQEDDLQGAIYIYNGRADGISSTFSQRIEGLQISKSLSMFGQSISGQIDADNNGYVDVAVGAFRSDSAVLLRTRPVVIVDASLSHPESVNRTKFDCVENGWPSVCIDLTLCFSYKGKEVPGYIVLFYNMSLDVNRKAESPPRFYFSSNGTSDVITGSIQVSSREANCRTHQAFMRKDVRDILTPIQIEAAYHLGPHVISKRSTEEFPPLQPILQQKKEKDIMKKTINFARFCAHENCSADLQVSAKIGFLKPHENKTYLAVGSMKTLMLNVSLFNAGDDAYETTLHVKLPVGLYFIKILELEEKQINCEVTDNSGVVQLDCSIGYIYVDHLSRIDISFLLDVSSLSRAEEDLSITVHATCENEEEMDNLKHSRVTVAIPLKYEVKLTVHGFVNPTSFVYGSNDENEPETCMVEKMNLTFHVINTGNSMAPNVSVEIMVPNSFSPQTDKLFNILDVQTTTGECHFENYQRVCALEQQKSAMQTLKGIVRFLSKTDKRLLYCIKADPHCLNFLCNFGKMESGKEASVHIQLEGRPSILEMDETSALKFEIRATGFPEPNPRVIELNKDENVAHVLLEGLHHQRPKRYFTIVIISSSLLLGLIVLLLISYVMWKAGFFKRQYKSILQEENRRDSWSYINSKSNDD

[8] = calorie-restriction mimetic ROS inhibitors, yeast – validation compound set, pilot screen (AID 2706;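 active = superoxide response below 65% of plate, a cut near 3 SD across the whole screen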;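 note: yeast exposed to compound for one week at 30 degrees C before staining; 100% = mean of all compound wells on the same plate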); conditions: S. cerevisiae aging, superoxide DHE fluorescence; at 10 µM, stronger effect = lower value
[9] = biological target: Beta-adrenergic receptor kinase 1 (Homo sapiens) (UniProt P25098); assay: GRK2 binders displacing RNA aptamer, biochemical, validation, human GRK2, bead flow cytometry (AID 488806;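 active = aptamer binding inhibition above 30%, about 3 SD of noise from non-fluorescent compounds; inactive = inhibition at or below 30%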); conditions: bead-bound GRK2, FAM-aptamer displacement, at 10 µM, stronger effect = higher value
Beta-adrenergic receptor kinase 1 (Homo sapiens), sequence (P25098 whole entry, looked up, the tested form may be a part): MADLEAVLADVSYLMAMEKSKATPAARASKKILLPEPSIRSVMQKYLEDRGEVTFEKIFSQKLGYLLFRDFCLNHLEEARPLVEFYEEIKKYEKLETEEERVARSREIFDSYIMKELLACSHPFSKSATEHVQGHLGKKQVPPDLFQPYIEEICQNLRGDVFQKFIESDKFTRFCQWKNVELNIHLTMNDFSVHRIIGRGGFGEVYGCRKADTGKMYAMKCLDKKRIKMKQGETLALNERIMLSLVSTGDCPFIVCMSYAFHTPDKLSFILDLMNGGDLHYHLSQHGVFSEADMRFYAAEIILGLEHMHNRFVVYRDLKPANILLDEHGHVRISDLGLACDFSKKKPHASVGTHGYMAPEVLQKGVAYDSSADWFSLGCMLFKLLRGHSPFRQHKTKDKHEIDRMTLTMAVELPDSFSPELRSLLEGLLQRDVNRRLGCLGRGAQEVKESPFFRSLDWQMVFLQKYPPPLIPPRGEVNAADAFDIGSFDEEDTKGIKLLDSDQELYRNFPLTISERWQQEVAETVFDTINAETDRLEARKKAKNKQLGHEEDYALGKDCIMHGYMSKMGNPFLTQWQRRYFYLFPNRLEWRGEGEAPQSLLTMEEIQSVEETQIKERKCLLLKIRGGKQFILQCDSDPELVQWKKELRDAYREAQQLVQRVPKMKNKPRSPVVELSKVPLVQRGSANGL

[10] = biological target: AP-2 complex subunit beta (Homo sapiens) (UniProt P63010); assay: beta-arrestin/AP2 interaction blockers – biochemical, validation set, GST-AP2 beads, flow cytometry, pilot screen (AID 504541); conditions: FITC arrestin peptide, at 10 µM, stronger effect = higher value, AP2 beta2 appendage fragment, R879A mutant;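 note: AP2 carries R879A mutation and is captured from E. coli lysate; bead-bound FITC arrestin peptide fluorescence measuring arrestin peptide binding to AP2; 0% = DMSO wells and 100% = excess unlabeled arrestin peptide control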
AP-2 complex subunit beta (Homo sapiens), sequence (P63010 whole entry, looked up, the tested form may be a part, one chain of several): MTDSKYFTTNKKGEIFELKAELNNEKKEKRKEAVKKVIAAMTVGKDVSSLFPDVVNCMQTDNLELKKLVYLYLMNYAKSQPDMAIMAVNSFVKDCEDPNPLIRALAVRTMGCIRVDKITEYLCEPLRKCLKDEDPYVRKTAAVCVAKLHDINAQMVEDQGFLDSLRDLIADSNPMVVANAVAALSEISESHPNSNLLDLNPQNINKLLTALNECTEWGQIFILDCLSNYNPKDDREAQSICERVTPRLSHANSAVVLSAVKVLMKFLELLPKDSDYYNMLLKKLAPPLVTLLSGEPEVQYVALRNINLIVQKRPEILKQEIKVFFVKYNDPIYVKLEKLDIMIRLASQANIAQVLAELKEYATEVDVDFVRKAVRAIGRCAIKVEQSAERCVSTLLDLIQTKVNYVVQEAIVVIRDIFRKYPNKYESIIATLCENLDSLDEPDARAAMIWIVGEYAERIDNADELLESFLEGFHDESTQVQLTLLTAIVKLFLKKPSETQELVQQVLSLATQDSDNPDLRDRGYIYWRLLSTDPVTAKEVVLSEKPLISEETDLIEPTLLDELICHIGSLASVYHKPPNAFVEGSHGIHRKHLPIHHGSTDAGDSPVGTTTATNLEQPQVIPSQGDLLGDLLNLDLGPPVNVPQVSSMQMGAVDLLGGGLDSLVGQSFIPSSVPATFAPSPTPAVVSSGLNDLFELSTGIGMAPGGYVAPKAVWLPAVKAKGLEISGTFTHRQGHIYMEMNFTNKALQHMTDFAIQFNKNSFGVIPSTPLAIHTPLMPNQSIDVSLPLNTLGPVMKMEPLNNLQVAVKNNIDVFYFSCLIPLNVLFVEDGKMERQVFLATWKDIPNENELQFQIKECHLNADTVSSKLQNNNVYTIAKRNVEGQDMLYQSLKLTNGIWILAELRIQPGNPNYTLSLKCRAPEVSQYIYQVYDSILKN

[11] = cytosolic pH regulators acting via V-ATPase – S. cerevisiae, pHLuorin, HTS validation (AID 504600; in the data active = response above about 15%;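 note: plate controls were DMSO for no effect and reference compound for full effect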); conditions: V-ATPase proton transport, at 10 µM, stronger effect = higher value
[12] = test system: anti-desmoglein-3 scFv antibody binding to human DSG3; assay: blockers of pathogenic pemphigus antibody–desmoglein-3 binding – biochemical, validation compound set, bead-based, flow cytometry, pilot screen (AID 588368;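 active = binding below the plate cutoff, the plate median minus 3 SD, with a reading above zero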;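 note: signal is the median channel fluorescence of bead-bound GFP antibody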); conditions: Protein G beads, DSG3-Fc, scFv-GFP binding, at 10 µM, stronger effect = lower value
[13] = Nile Red efflux blockade in pump-expressing yeast – validation compound set, multiplex, phenotypic, pilot screen (AID 588506;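 active = efflux inhibition above 0.42, the validation set average plus 4 SD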;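 note: Nile Red retained in cells so higher fluorescence means more efflux inhibition; 0 = negative control wells and 1 = enniatin B 25 µM full block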); conditions: S. cerevisiae pump-expressing triplex, Nile Red efflux flow cytometry; at 10 µM; stronger effect = higher value; the pumps come from Candida albicans
[14] = biological target: ATP-binding cassette sub-family B member 6 (Homo sapiens) (UniProt Q9NP58); assay: blockers of ABCB6-driven porphyrin uptake – K562-ABCB6 cells, flow cytometry, validation set, pilot screen (AID 588550;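 active = inhibition above the screen-wide mean plus 3 SD, about 51%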;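 note: 0% = DMSO wells and 100% = benzethonium chloride 70 µM positive control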); conditions: K562-ABCB6 porphyrin accumulation, 1 h, at 10 µM, stronger effect = higher value
ATP-binding cassette sub-family B member 6 (Homo sapiens), sequence (Q9NP58 whole entry, looked up): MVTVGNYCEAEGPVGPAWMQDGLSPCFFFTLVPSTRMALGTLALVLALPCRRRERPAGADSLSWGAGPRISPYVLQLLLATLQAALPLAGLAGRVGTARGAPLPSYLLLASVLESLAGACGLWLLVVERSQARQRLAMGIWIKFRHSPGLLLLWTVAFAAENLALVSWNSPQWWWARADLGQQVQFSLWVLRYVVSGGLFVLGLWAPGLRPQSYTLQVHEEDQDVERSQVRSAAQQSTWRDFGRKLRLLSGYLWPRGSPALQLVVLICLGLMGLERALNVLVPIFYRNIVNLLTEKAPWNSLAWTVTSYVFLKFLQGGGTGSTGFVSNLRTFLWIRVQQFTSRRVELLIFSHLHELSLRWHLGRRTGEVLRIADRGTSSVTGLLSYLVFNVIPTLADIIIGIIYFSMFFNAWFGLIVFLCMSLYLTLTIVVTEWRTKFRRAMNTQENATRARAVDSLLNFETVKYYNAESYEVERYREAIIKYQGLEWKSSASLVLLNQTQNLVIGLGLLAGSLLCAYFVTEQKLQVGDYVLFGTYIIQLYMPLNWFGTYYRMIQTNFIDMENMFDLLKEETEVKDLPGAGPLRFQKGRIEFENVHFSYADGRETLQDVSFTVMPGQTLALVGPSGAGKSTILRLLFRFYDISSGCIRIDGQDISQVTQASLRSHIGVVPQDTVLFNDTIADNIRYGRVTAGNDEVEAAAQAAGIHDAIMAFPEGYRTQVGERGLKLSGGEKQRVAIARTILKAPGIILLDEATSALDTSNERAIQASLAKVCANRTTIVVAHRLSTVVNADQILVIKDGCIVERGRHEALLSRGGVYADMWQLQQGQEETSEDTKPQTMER

[15] = AML differentiation inducers, ER-HoxA9 marrow cells – cell-based, GFP/MAC1 double positive, flow cytometry, validation set, primary screen (AID 588685;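 active = differentiation response of at least 50%, scaled between solvent and reference control, from cells with both markers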;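 note: compound exposure lasts four days before antibody staining and flow analysis; 0% = DMSO wells and 100% = 5 µM fulvestrant positive control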); conditions: stronger effect = higher value, normalized: vehicle 0, fulvestrant 100

CC(C)(C)[C@]1(O)CCN2C[C@H]3c4ccccc4CCc4cccc(c43)[C@@H]2C1
inactive: percent of DMSO control GFP [1] 106% | GFP response vs DMSO [2] 97.9% | percent response of DMSO control [3] 112% | GFP response vs DMSO [4] 102% | GFP response, % of DMSO [5] 107% | vesicle binding response [6] 134% | inhibition [7] -20.8% | superoxide response (% of plate) [8] 95.1% | aptamer binding inhibition [9] -4% | inhibition [10] -19.5% | response [11] 1.63% | binding (% of control) [12] 106% | efflux inhibition (fraction of control) [13] -0.2 | inhibition [14] 6% | differentiation response [15] 20.8%
35.9%: double positive events [6]

COCCOC(=O)c1c(C)oc2ccc(OCc3cc(C(=O)OC)oc3C)cc12
active: response [11] 26.8%
inactive: percent of DMSO control GFP [1] 97.6% | GFP response vs DMSO [2] 102% | percent response of DMSO control [3] 93.9% | GFP response vs DMSO [4] 101% | GFP response, % of DMSO [5] 98.1% | vesicle binding response [6] 202% | inhibition [7] 10.9% | superoxide response (% of plate) [8] 93.4% | aptamer binding inhibition [9] 0% | inhibition [10] -4.42% | binding (% of control) [12] 98.7% | efflux inhibition (fraction of control) [13] 0.06 | inhibition [14] 4% | differentiation response [15] -11.5%
52.6%: double positive events [6]

CCCCNc1cc(C(=O)O)cc(S(N)(=O)=O)c1Oc1ccccc1
52.3%: double positive events [6]
inactive: percent of DMSO control GFP [1] 102% | GFP response vs DMSO [2] 103% | percent response of DMSO control [3] 97.9% | GFP response vs DMSO [4] 89.3% | GFP response, % of DMSO [5] 102% | vesicle binding response [6] 179% | inhibition [7] 16.6% | superoxide response (% of plate) [8] 96.1% | aptamer binding inhibition [9] 6% | inhibition [10] 1.29% | response [11] 10.1% | binding (% of control) [12] 99.5% | efflux inhibition (fraction of control) [13] 0.06 | inhibition [14] 11% | differentiation response [15] -9.89%

CC1(C)S[C@@H]2[C@H](NC(=O)C(C(=O)O)c3ccccc3)C(=O)N2[C@H]1C(=O)O (stereo not given in full)
inactive: percent of DMSO control GFP [1] 96.3% | GFP response vs DMSO [2] 94.8% | percent response of DMSO control [3] 105% | GFP response vs DMSO [4] 88.3% | GFP response, % of DMSO [5] 98.5% | vesicle binding response [6] 212% | inhibition [7] 2.56% | superoxide response (% of plate) [8] 108% | aptamer binding inhibition [9] 4% | inhibition [10] 1.78% | response [11] -1.48% | binding (% of control) [12] 97.2% | efflux inhibition (fraction of control) [13] -0.12 | inhibition [14] 9% | differentiation response [15] 1.41%
53.1%: double positive events [6]

O=C(/C=C/c1ccco1)N1CCN(c2ccccc2)CC1
inactive: percent of DMSO control GFP [1] 103% | GFP response vs DMSO [2] 90.8% | percent response of DMSO control [3] 107% | GFP response vs DMSO [4] 86.3% | GFP response, % of DMSO [5] 92.7% | vesicle binding response [6] 210% | inhibition [7] 8.15% | superoxide response (% of plate) [8] 89% | aptamer binding inhibition [9] 1% | inhibition [10] 6.32% | response [11] 5.81% | binding (% of control) [12] 101% | efflux inhibition (fraction of control) [13] -0.09 | inhibition [14] 5% | differentiation response [15] -19.6%
56.2%: double positive events [6]

COc1cccc(OCc2cc(C3Nc4ccccc4C(=O)N3Cc3ccco3)ccc2OC)c1 (stereo not given)
inactive: percent of DMSO control GFP [1] 106% | GFP response vs DMSO [2] 99.9% | percent response of DMSO control [3] 104% | GFP response vs DMSO [4] 92.3% | GFP response, % of DMSO [5] 88.9% | vesicle binding response [6] 127% | inhibition [7] 3.49% | superoxide response (% of plate) [8] 99.1% | aptamer binding inhibition [9] 4% | inhibition [10] -4.8% | response [11] 0% | binding (% of control) [12] 96.5% | efflux inhibition (fraction of control) [13] 0.03 | inhibition [14] 3% | differentiation response [15] -9.89%
53.2%: double positive events [6]

O=C(COc1ccccc1)N1CCN(c2ccccc2)CC1
53.2%: double positive events [6]
inactive: percent of DMSO control GFP [1] 102% | GFP response vs DMSO [2] 104% | percent response of DMSO control [3] 103% | GFP response vs DMSO [4] 100% | GFP response, % of DMSO [5] 97.8% | vesicle binding response [6] 176% | inhibition [7] -3.97% | superoxide response (% of plate) [8] 94% | aptamer binding inhibition [9] 2% | inhibition [10] 5.07% | response [11] -1.27% | binding (% of control) [12] 97.8% | efflux inhibition (fraction of control) [13] 0.25 | inhibition [14] 6% | differentiation response [15] 9.49%

COc1ccc(OCC(=O)N2c3ccc(C)cc3C3CN(C)CCC32)cc1 (stereo not given)
69.1%: double positive events [6]
inactive: percent of DMSO control GFP [1] 104% | GFP response vs DMSO [2] 101% | percent response of DMSO control [3] 105% | GFP response vs DMSO [4] 98.4% | GFP response, % of DMSO [5] 96.1% | vesicle binding response [6] 238% | inhibition [7] 10% | superoxide response (% of plate) [8] 90.6% | aptamer binding inhibition [9] -10% | inhibition [10] -6.29% | response [11] -0.64% | binding (% of control) [12] 106% | efflux inhibition (fraction of control) [13] 0.33 | inhibition [14] 5% | differentiation response [15] 32.1%

COc1ccc(CCNC(=O)C(=O)Nc2ccc3c(c2)OCO3)cc1OC
65.2%: double positive events [6]
inactive: percent of DMSO control GFP [1] 104% | GFP response vs DMSO [2] 104% | percent response of DMSO control [3] 107% | GFP response vs DMSO [4] 101% | GFP response, % of DMSO [5] 101% | vesicle binding response [6] 220% | inhibition [7] -4.9% | superoxide response (% of plate) [8] 96.1% | aptamer binding inhibition [9] 5% | inhibition [10] -11.2% | response [11] 6.72% | binding (% of control) [12] 94.1% | efflux inhibition (fraction of control) [13] -0.16 | inhibition [14] 10% | differentiation response [15] -1.82%

CC(C)CCOCC(=O)Nc1cccc(C(=O)O)c1
inactive: percent of DMSO control GFP [1] 99.5% | GFP response vs DMSO [2] 107% | percent response of DMSO control [3] 98.8% | GFP response vs DMSO [4] 95.4% | GFP response, % of DMSO [5] 99.7% | vesicle binding response [6] 174% | inhibition [7] 10.9% | superoxide response (% of plate) [8] 110% | aptamer binding inhibition [9] 1% | inhibition [10] 41.3% | response [11] -5.9% | binding (% of control) [12] 103% | efflux inhibition (fraction of control) [13] -0.12 | inhibition [14] 3% | differentiation response [15] 11.1%
59.8%: double positive events [6]
